Compounds with a hit are over-represented: about 10% of the library has one in this group of screens.
HP1b binding inh = inhibitors of HP1-beta chromodomain binding to methylated histone tails. actives 0.56% (n = 390,000). Potency, µM (series often up to 114 µM), without a hit: at the top dose activity change, negative = inhibition, most hits filed as inhibitors. AID 540317. P83916. AlphaScreen HP1-beta / biotin-H3K9me3 peptide binding; also: potency is read from the fitted curve at half-maximal effect; nearly all actives have a fitted effect of over 70% in size
Target sequence (P83916 whole entry, looked up): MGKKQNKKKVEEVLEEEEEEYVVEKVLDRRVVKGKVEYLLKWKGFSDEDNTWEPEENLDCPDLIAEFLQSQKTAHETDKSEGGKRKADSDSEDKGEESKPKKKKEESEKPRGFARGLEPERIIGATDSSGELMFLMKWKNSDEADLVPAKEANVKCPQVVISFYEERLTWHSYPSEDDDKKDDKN
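Compound inhibition of the preformed complex between 50 nM HP1-beta and 50 nM biotinylated H3K9me3 peptide was read by AlphaScreen. Buffer was PBS pH 7.4 with 0.01% Tween-20. Incubations ran 30 min at room temperature, with 10 ug/mL donor/acceptor beads.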
BAZ2B inh = BAZ2B (human) inhibition | AlphaScreen BAZ2B-H3K14Ac peptide displacement | Potency, µM (doses to about 114 µM), without a hit: at the top dose activity change, negative = inhibition, actives largely listed as inhibitors | actives 4.4% (n = 360,000) | AID 504333; also: potency is read from the fitted curve at half-maximal effect; % is scaled to controls: 0 for no effect and ±100 for the full control effect; nearly all actives have a fitted effect of over 60% in size
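In this displacement format the biotinylated H3(5-23) peptide acetylated at Lys14 serves as ligand at 50 nM, with BAZ2B at 50 nM in PBS pH 7.4 containing 0.01% Tween-20. Donor and acceptor beads are 10 ug/mL final.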
CtBP-E1A inh = CtBP/E1A binding inhibition | AlphaScreen GST-E1A/His-CtBP binding, 1536-well; active compounds read low | activity change, % (no concentration beside the values) | AID 651724 | actives 0.49% (n = 340,000); in the data active = activity change below about -65%; inconclusive = mostly about -30% to -63%; also: % is scaled to controls: 0 for no effect and ±100 for the full control effect
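AlphaScreen with 125 nM GST-E1A and 125 nM His-CtBP (5X stocks) in Tris pH 8.0, 300 mM NaCl, BSA, Tween 20, TCEP. Compounds preincubated 2 h at 37 deg C, then glutathione donor/nickel acceptor beads added for 1 h at 37 deg C in dark.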
Six1-Eya2 inh = Six1/Eya2 interaction inhibition; Q15475+O00167; AlphaScreen GST-Six1/His-Eya2 binding, biochemical; active compounds read low; activity change, % (concentration not given with the values); actives 0.56% (n = 360,000); in the data active = activity change below about -65%; inconclusive = mostly about -30% to -63%; also: % is scaled to controls: 0 for no effect and ±100 for the full control effect
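AlphaScreen luminescence read after one hour at 37 °C in darkness. Pin-transferred compounds met GST-Six1 and His-Eya2 protein (5X stock 250 nM/500 nM) plus glutathione donor and Ni-chelate acceptor beads (5X, 50 ug/mL).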
JMJD2A Tudor inh = JMJD2A Tudor domain (human) inhibition. AlphaScreen JMJD2A-Tudor / H3K4me3 peptide binding. Potency, µM (highest dose often 114 µM), for inactives: at the highest dose activity change, negative = inhibition, actives largely listed as inhibitors. actives 4.4% (n = 390,000). O75164; also: potency is read from the fitted curve at half-maximal effect; % is scaled to controls: 0 for no effect and ±100 for the full control effect; nearly all actives have a fitted effect of over 50% in size
G9a inh = G9a (human) methyltransferase inhibition; Q96KQ7; G9a H3K9 monomethylation, AlphaScreen, 2 h; Potency, µM (series often up to 102 µM), for the others: top-dose activity, negative = inhibition, usual class: inhibitors; actives 8.8% (n = 350,000); AID 504332; also: potency is read from the fitted curve at half-maximal effect; % is scaled to controls: 0 for no effect and ±100 for the full control effect; nearly all actives have a fitted effect of over 75% in size
Target sequence (Q96KQ7 913-1193 limits assumed): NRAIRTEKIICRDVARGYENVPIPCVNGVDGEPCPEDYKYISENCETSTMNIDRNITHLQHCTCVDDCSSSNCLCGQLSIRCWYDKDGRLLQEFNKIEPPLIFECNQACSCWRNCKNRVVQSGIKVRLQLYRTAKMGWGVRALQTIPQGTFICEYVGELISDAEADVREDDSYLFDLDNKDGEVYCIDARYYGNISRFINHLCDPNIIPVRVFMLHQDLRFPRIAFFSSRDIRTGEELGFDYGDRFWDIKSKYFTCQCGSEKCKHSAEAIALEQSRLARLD
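Using a bead-based AlphaScreen, monomethylated H3K9 product from 2 h room-temperature reactions (G9a 20 nM, peptide 500 nM, SAM 20 uM) was detected with 0.5 ug/mL rabbit anti-H3K9me1 antibody.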
The depositor's hits bear a star; ? = inconclusive; / = no result given; ! = a repeat was not active; [ ] = dose if it differs, or a comment. Unless noted, calls follow the shape of the dose curve; as a rule, active = well fitted inhibition curve with a large enough effect; inconclusive = small, poorly fitted or top-dose-only effect; inactive = no such curve, though single readings can be large or run the other way.

SMILES	HP1b binding inh	BAZ2B inh	CtBP-E1A inh	Six1-Eya2 inh	JMJD2A Tudor inh	G9a inh
COc1ccccc1CCNC(=O)Cc1c(C)c2c(cc(C)c3c(C)coc32)oc1=O	14.8%	-0.4%	/	/	-26.1%	-27.7%[59 µM]
Cc1cccnc1CCNC(=O)CC1C(=O)NCCN1CC1CCCCC1 (stereo not given)	11.7%	-24.7%	-19.0	2.0	-19.1%	39.8µM*
C=CCN1CCc2cc(O)c(O)cc2C(c2ccccc2)C1 (stereo not given)	9.8%	-5.5%	4.0	-1.3	-24.5%	10µM*
COc1ccc(C(=O)Nc2nc3ccccc3s2)c(OC)c1	15.5%	-17.5%	-6.3	-6.0	20µM*	-16.8%
CN1CCC(N(C)CC(=O)Nc2ccccc2N2CCOCC2)CC1	?	56.2µM*	4.1	-2.5	8.91µM*	?
C#CCOCCOCCOCCNc1nc(N2CCN(C(=O)CCCCCCCCCCNC(=O)Cn3cc(CCCCCN)nn3)CC2)nc(N2CCN(C(=O)CCCCCCCCCCNC(=O)Cn3cc(C[C@@H](C)O)nn3)CC2)n1	-27.0%	79.4µM*	-26.7	-13.7	25.1µM*	12.8%[2.33 µM]
NC(=O)C1CCN(c2nc(-c3ccc(F)cc3)cs2)CC1	28.8%	56.2µM*!	/	/	-18.4%	-24.2%[12.7 µM]
COc1cc(CN2CCN(Cc3ccc(C)cc3)C(CCO)C2)cc(OC)c1O (stereo not given)	10.2%	-15.2%	-0.1	3.4	-25.1%	44.7µM*
Cc1nc2ccc(Cl)cc2nc(C)/c1=N\O	34.3%	-0.6%	-13.8	0.6	-12.5%	28.2µM*
CCCCN1C(=O)C2(NNc3ccccc3O2)c2ccccc21 (stereo not given)	-23.1%	44.7µM*	-19.2	-20.4	?	?
O=C1NC(Cc2ccccc2)C(=O)N1Cc1cc([N+](=O)[O-])cc2c1OCOC2 (stereo not given)	27.3%	79.4µM*	0.1	-5.7	-6.7%	3.0%
CC(C(=O)Nc1ncn[nH]1)N1C(=O)c2ccccc2C1=O (stereo not given)	44.0%	4.8%	2.0	-0.1	-4.9%	?
O=C(/C(=N\Nc1ccc(Br)cc1)Sc1nnnn1-c1ccccc1)c1ccccc1	1.3%	?	-11.7	-19.2	-33.6%	-3.0%[59 µM]
COC(=O)NNC(=S)Nc1cc(OC)ccc1OC	-8.7%	?	12.7	0.8	?	44.7µM*
CCOC=C1SC(=S)N(c2ccccc2OC)C1=O	/	/	0.7	-1.0	/	/
O=C(/C=C/[C@H]1O[C@@H](n2ccc(=O)[nH]c2=O)[C@H](O)[C@@H]1O)NCCc1c[nH]c2ccccc12	/	/	3.6	7.1	/	/
C/C(=N\NC(=O)c1cc(O)ccc1O)c1cccc(NC(=O)c2ccc(Cl)cc2)c1	?	?	-27.1	?	?	15.8µM*
CCOc1ccccc1N=NC1C(=O)N(C(N)=S)N=C1C (stereo not given)	-3.3%	7.4%	2.2	-0.1	-4.0%	50.1µM*
COc1ccc(N2CCN(C(=O)CCNC(=O)c3ccc(C(C)(C)C)cc3)CC2)cc1	-15.6%	?	-6.4	-7.4	?	44.7µM*
NC(=O)c1ccc[n+]([C@@H]2OC(COP(=O)([O-])OP(=O)(O)OCC3OC(n4cnc5c(N)ncnc54)C(O)C3O)C(O)C2O)c1 (stereo not given in full)	/	/	/	/	/	-40.1%[2.33 µM]
Cc1cc(Br)ccc1NCc1ccccn1	15.8µM*	15.8µM*	5.3	-2.0	3.16µM*	?
c1nc(C2CCCCC2)cc2cc3c(cc12)OCO3	66.2%	/	3.3	4.7	5.8%	/
C#CCOCCOCCOCCNc1nc(N2CCN(C(=O)[C@H]([C@@H](C)CC)n3cc(CCCN=C(N)N)nn3)CC2)nc(N2CCN(C(=O)[C@H](CCCCN)n3cc(CC(C)O)nn3)CC2)n1 (stereo not given in full)	43.8%	0.6%	-0.5	4.7	-11.1%	-2.6%[2.33 µM]
CCOc1cc(/C=N/Nc2nc3ccccc3[nH]2)cc(Br)c1OCC(=O)N(C)C	25.1%	-16.0%	-17.3	?	-22.4%	15.5%
O=C(c1ccc(Cn2c(=S)[nH]c3ccc(N4CCOCC4)cc3c2=O)cc1)N1CCC(N2CCCCC2)CC1	12.5%	-36.6%	-6.1	-2.1	-21.0%	39.8µM*
SMILES	HP1b binding inh	BAZ2B inh	CtBP-E1A inh	Six1-Eya2 inh	JMJD2A Tudor inh	G9a inh
CCC(=O)N1CCc2cc(Br)cc(S(=O)(=O)Nc3c(C)n(C)n(-c4ccccc4)c3=O)c21	/	-1.8%	/	/	/	6.6%[59 µM]
CCc1ccc(NC(=O)CSc2nc(-c3ccc(C)cc3)nc3c2Cc2c(CO)cnc(C)c2O3)cc1	43.4%	50.1µM*	/	/	-24.2%	10.2%[12.7 µM]
NS(=O)(=O)c1cccnc1Nc1cccc(C(F)(F)F)c1	1.9%	2.9%	0.5	-4.4	7.0%	0.7%[59 µM]
CC(=O)Nc1ccc(Nc2nc(-c3sc(NC(C)=O)nc3C)cs2)cc1	-12.6%	50.1µM*	-3.7	-12.0	?	50.1µM*
CC(NC(=O)c1ccc(NC(=O)c2nsc3ccccc23)cc1)c1ccccc1 (stereo not given)	22.6%[57 µM]	11.6%	/	/	-0.3%	4.0%[59 µM]
COc1cc2c(cc1OC)C(COc1ccccc1OC)N(C(=O)CC(C)C)CC2 (stereo not given)	13.1%	-13.3%	/	/	-14.7%	-2.9%[59 µM]
O=S(=O)(c1ccc(Cl)c(NC(=S)N/N=C/c2c(F)cccc2F)c1)N1CCOCC1	-13.2%	8.4%	-10.1	-9.6	-31.2%	-4.4%
COc1ccc2nc3cc(Cl)ccc3c(Nc3cc(CN4CCCC4)c(O)c(CN4CCCC4)c3)c2n1	/	39.8µM*	/	/	/	?
CC1C(=O)N2CCCc3cc(S(=O)(=O)Nc4ccc(Br)cc4F)cc1c32 (stereo not given)	14.4%[57 µM]	6.5%	/	/	-13.0%	2.1%[59 µM]
CCN(CC)CCOc1ccc2c(c1)C(=O)c1cc(OCCN(CC)CC)ccc1-2	/	/	/	/	/	-43.5%[2.33 µM]
O=C(c1cc(-c2ccc(O)cc2)on1)N1CCN(c2ccccc2)CC1	-21.9%	?	-1.8	-11.5	56.2µM*	-4.0%[59 µM]
C=CCN1C(=O)N(c2ccc(F)cc2)C(=O)C1CC(=O)Nc1ccc(Cl)cc1 (stereo not given)	23.2%	-1.3%	8.3	5.5	4.6%	-10.2%
COc1ccc(/C=N/Nc2nncc3ccccc23)cc1	27.1%	25.1µM*	0.0	-13.6	28.2µM*	?
C=C(C)C(=O)Nc1cccc(C2=NOC3(C2)C[C@@H](C(N)=O)N(C(=O)c2ccc(Cl)cc2)C3)c1 (stereo not given in full)	7.94µM*	11.2µM*	4.0	-29.8	7.08µM*	?
COc1ccccc1N1CCN(/N=C/c2cc(OC)c(O)c(OC)c2)CC1	-41.4%	?	2.3	-16.4	89.1µM*	12.6µM*
Cc1cccnc1NC(=O)c1ccc(Cl)c(S(=O)(=O)N2CCCCCC2)c1	35.5%	-3.1%	0.0	16.9	-7.4%	15.1%
Cc1cc(C(=O)N2CCc3ccccc3C2)c(C)o1	-3.7%	/	1.6	-0.2	-24.0%	/
OC(c1cccc(Cl)c1)c1ncc(-c2cccc3ccccc23)[nH]1 (stereo not given)	/	/	-23.3	?	/	/
COc1ccc(N2CCN(C(=O)c3nc(SC)ncc3Cl)CC2)cc1	26.7%	-30.1%	/	/	-18.1%	10µM*
Cc1ccccc1NC(=O)C1CCN(C(=O)c2cnn(-c3ccccc3)c2-n2cccc2)CC1	8.4%	-2.2%	/	/	-14.1%	10.9%[59 µM]

Screening results: PubChem, National Center for Advancing Translational Sciences (NCATS)
